# From PubChem BioAssay AID1347416 (National Center for Advancing Translational Sciences (NCATS), 2020)
# Among all 4,100 compounds or so, about 1,600 (39%) were called active. About 25% were inconclusive and are not listed. Calls come from the whole dose curve; as a rule, active = well fitted inhibition curve with a large enough effect; inconclusive = small, poorly fitted or top-dose-only effect; inactive = no such curve, though single readings can be large or run the other way. The list shows a part of the results. Entries that show only a call come without a potency.
# Assay: qHTS Validation assay for Inhibitors of Plasmodium falciparum Dd2 growth in vitro; note: nearly all actives have a fitted effect of over 70% in size
# Conditions: P. falciparum Dd2 in RBCs, SYBR Green growth, 72 h; series mostly up to 28.7 µM
# Summary of the method: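 P. falciparum Dd2-infected red blood cells (2.5% hematocrit, 0.3% parasitemia) grown 72 h at 37 °C under 5% O2 with compounds in a titration, 29 uM to 0.5 nM final. Growth read as SYBR Green-1 fluorescence after ~16 h lysis; artesunate 300 nM as positive control.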
# Potency is the fitted concentration of half-maximal effect.
row,SMILES,Potency
1,Cc1cc(C(F)(F)F)nn1CC(=O)NCCc1ncc(C)n1CC1CC1,10.6 µM (active)
2,O=C(NC1CCCC1)N1CCC(Cc2nncn2CC2CC2)CC1,inactive
3,COc1ccc(C(=O)N2CCOCC3(CN(Cc4ccccc4)C3)C2)c(OC)n1,inactive
4,CCCCN(C)CCCNC(=O)Cn1ncc2c3ccccc3n(Cc3cc(C)ccc3C)c2c1=O,0.75 µM (active)
5,O=C(Nc1ccc(Cl)cc1)Nc1ccc2c(c1)N1CCN=C1S2,5.31 µM (active)
6,Oc1ccc(CN2CC(CNc3ccccc3)C3(C2)CN(c2ccccc2)C3)cc1 (configuration not stated),0.611 µM (active)
7,O=C(c1ccc2nc[nH]c2c1)N1CCCN(c2cc(-c3ccc(Cl)cc3)[nH]n2)CC1,inactive
8,COc1ncccc1-c1nc(-c2c(C)noc2C)cc2c1cc(-c1ccccc1)n2C,13.7 µM (active)
9,O=C1c2ccccc2C2=Nc3ccccc3SC(c3ccccc3F)C12 (configuration not stated),4.73 µM (active)
10,Brc1ccc(-c2ccnc3nc(-c4cccs4)nn23)s1,inactive
11,O=C(Nc1ccc(-c2nnc3n2CCCC3)cc1)c1ccc2ccccc2n1,inactive
12,Cn1cc(C(NS(=O)(=O)c2cccc3c2OCCO3)C2CC(O)C2)cn1 (configuration not stated),inactive
13,CC(C)N1CCC(NC(=O)NC2CCCCC2)CC1,inactive
14,COc1ccc(Nc2ccccc2NC(=O)c2ccccc2Br)cc1,5.96 µM (active)
15,CN(CC1CCOCC1)S(=O)(=O)c1ccc(C(F)(F)F)cc1,inactive
16,Cc1c(N/N=C(\C#N)C(=O)c2ccccc2)c(=O)n(-c2ccccc2)n1C,6.68 µM (active)
17,COc1ccc(-c2noc([C@@H]3C[C@H](NS(=O)(=O)c4ccc(OC)cc4)CN3C)n2)cc1,inactive
18,O=C(NCCN1CCCCC1)c1ccc(-c2nnc3ccc(NC(=O)C4CCC4)cn23)cc1,13.3 µM (active)
19,Cc1ccccc1-c1cc(C(=O)N2CCC3(CC2)CC(O)CCO3)[nH]n1 (configuration not stated),inactive
20,CCOc1cc(CNCC(O)c2ccccc2)cc(Cl)c1OC (configuration not stated),3.35 µM (active)
21,COc1ccccc1-c1nnc(C2CCN(C(=O)c3ccc(Cl)cc3)CC2)o1,inactive
22,COc1ccc(N2CCN(C(c3cc4ccc(C)cc4[nH]c3=O)c3nnnn3C3CCCC3)CC2)cc1 (configuration not stated),6.68 µM (active)
23,CCCN1C(CC(C)C)=NS(=O)(=O)c2cc(NC(=O)c3cccs3)ccc21,0.335 µM (active)

row,SMILES,Potency
1,COc1cc2c(cc1OC)CN(C(=O)c1cccs1)CC2,inactive
2,COc1ccc2cc1Nc1ccc(cc1)C[C@H](NCc1cccc(C(=O)O)c1)C(=O)N(C)[C@H](C(=O)Nc1ccccc1OCc1ccccc1)C2,4.73 µM (active)
3,O=C(CN1CCN(C(=O)c2ccco2)CC1)Nc1cc(C(F)(F)F)ccc1Cl,7.5 µM (active)
4,CN(C)CCN1C(=O)c2oc3ccc(Cl)cc3c(=O)c2C1c1cccc(Br)c1 (configuration not stated),0.531 µM (active)
5,OC[C@H]1CCN(Cc2ccc(-c3cccc(Cl)c3Cl)o2)C[C@@H]1O,inactive
6,COc1ccc(CNCC(O)(c2ccc(Cl)cc2)c2ccc(Cl)cc2)cc1,1.5 µM (active)
7,O=C(NCc1nnc2ccc(-c3ccccc3)nn12)c1ccoc1,inactive
8,CCC(=NC(CC)CO)C1=C(O)CC(C)(C)CC1=O (configuration not stated),inactive
9,COc1ccc(CNC(=O)CCCn2c(=O)c3cccn3c3ccc(F)cc32)cc1OC,inactive
10,Cc1nc2sc(C(c3ccco3)N3CCN(C(c4ccccc4)c4ccccc4)CC3)c(O)n2n1 (configuration not stated),5.96 µM (active)
11,COc1cccc(NC(=O)c2ccc(NCCCN3CCC(C)CC3)c([N+](=O)[O-])c2)c1,7.5 µM (active)
12,Cc1cccc2cc(CN(Cc3ccco3)C(c3nnnn3CCc3ccccc3)C(C)C)c(=O)[nH]c12 (configuration not stated),10.6 µM (active)
13,COCCN1CCCCCC(O)c2cc(C(=O)NCCc3ccccc3)ccc21 (configuration not stated),inactive
14,CCOC(=O)c1cn(CC)c2c(ccc3ccccc32)c1=O,inactive
15,OC(CNC1CCCc2ccccc21)COc1c(Cl)cccc1Cl (configuration not stated),1.68 µM (active)
16,Clc1cnccc1CN1CC(CNc2ccccc2)C2(C1)CN(c1ccccc1)C2 (configuration not stated),13.7 µM (active)
17,Nc1nc(C2CC(NC(=O)c3csc4c3CCCC4)C2)cc(=O)[nH]1 (configuration not stated),inactive
18,CCOC(=O)c1c(CN2CCN(c3ccccc3)CC2)oc2cc(Br)c(O)cc12,1.88 µM (active)
19,O=S(=O)(c1ccc(F)cc1)N1CCN(C(=S)NCC2CCCO2)CC1 (configuration not stated),6.68 µM (active)
20,COc1cc2nc(Nc3ccc(C)c(C)c3)nc(N)c2cc1OC,0.75 µM (active)
21,Cc1ccc(-n2nc3c(=O)n(CCCC(=O)NCc4ccccc4F)nc(C)c3c2C)cc1,inactive
22,O=C(Nc1cccc(Oc2ccc(C(=O)O)c(C(=O)O)c2)c1)c1ccc(-c2ccccc2)cc1,inactive
23,CCCOc1cccc(C2c3c(oc4ccc(F)cc4c3=O)C(=O)N2Cc2ccc3c(c2)OCO3)c1 (configuration not stated),inactive

row,SMILES,Potency
1,CC(=O)c1c(C)nc(C)nc1NC(=O)C(C)C,inactive
2,O=C(c1ccc2c(c1)N(Cc1ccc(Cl)cc1)C(=O)c1ccccc1S2(=O)=O)N1CCCC1,inactive
3,COc1ccc(NC(=O)c2ccc3c(c2)N(C)C2CCCCN2C3=O)cc1 (configuration not stated),inactive
4,O=C1NCc2ccccc2CC12CCCN(Cc1ccccc1)C2 (configuration not stated),inactive
5,NC1CCCCN(C(=O)CCc2n[nH]c3c2CCCC3)C1 (configuration not stated),inactive
6,COc1cc(=O)n2c(c1C(=O)Nc1ccc(N(C)C)cc1)CCCC2,10.6 µM (active)
7,COCc1nc2nc(-c3ccccc3)c(Nc3ccc(F)cc3)cc2n1C,inactive
8,CCOC(=O)Cn1c(=O)oc2cc(S(=O)(=O)N3CCCC(C)C3)ccc21 (configuration not stated),inactive
9,NC1CC(c2cc(N3CCCN(C(=O)c4ccoc4)CC3)ncn2)C1 (configuration not stated),inactive
10,COc1cccc(C(=O)Nc2cccc(-c3cn4c(C)csc4n3)c2)c1OC,inactive
11,Cn1c(=O)c(=O)n(C)c2cc(N3CCCC3)c(NC(=O)c3ccccc3F)cc21,inactive
12,O=C(CSc1nccn1-c1cccc(Cl)c1)NO,inactive
13,O=C(C1Cn2cccc2C(=O)N1Cc1ccccc1)N1CCN(c2ncccn2)CC1 (configuration not stated),inactive
14,O=C(c1ccc(F)cc1)N1CCC(c2nn(Cc3ccccc3)c(=O)[nH]2)CC1,inactive
15,CCOC(=O)c1c[nH]c2cc(OCC(C)C)c(OCC(C)C)cc2c1=O,0.944 µM (active)
16,COc1ccc(C(=O)NCc2nnc3c(-c4nc(C5CC5)no4)cccn23)c(C)c1,inactive
17,COc1ccc(NC2=C(c3ccc(C(F)(F)F)cc3)C(=O)c3ccccc32)cc1,2.11 µM (active)
18,CCCc1cc(=O)oc2c(C)c(O)c(CN3CCCCC3)cc12,3.35 µM (active)
19,CC(Sc1nc2cc([N+](=O)[O-])ccc2n1-c1cccc(C(F)(F)F)c1)C(=O)NC(N)=O (configuration not stated),inactive
20,C/C(Cl)=C/Cc1c(C)[nH]c2c(ccc3ccccc32)c1=O,0.842 µM (active)
21,NNC(=O)CN1C(c2cccc(Cl)c2)=Nc2ccc(Br)cc2C1c1ccccc1 (configuration not stated),2.66 µM (active)
22,O=C(CSc1nc(-c2ccccc2)no1)N1CCN(c2ccc(F)cc2)CC1,4.22 µM (active)
23,COc1cc(F)ccc1-c1nc(-c2c(C)noc2C)cc2[nH]c(C)cc12,inactive

row,SMILES,Potency
1,CC1(C)Cc2c(c(N3CCOCC3)nc3snc(Br)c23)CO1,0.299 µM (active)
2,Cc1nn2c(c1-c1ccccc1-c1ccccc1)N(Cc1cccc(O)c1)CCC2,4.85 µM (active)
3,CC1=C[C@@H](CNC(=O)c2cnccn2)[C@H](C(C)C)C[C@H]1Cc1nc2ccc(F)cc2[nH]1,inactive
4,COc1cccc(NC(=O)CCSc2nc(-c3ccco3)cc(C(F)(F)F)n2)c1,inactive
5,Cc1cccc(NC(=O)Cn2nc3n(c2=O)CCCC3)c1C,inactive
6,COc1cc(C2NC(=O)c3c(sc4c3CCN(C)C4)N2)cc(OC)c1OC (configuration not stated),inactive
7,COc1cc(C(=O)OCC(=O)N2CCCCC2C)cc(NC(=O)c2cccs2)c1OC (configuration not stated),0.473 µM (active)
8,COc1ccccc1-c1nnc2n1C(C(=O)NCCc1ccc(Cl)cc1)CC2 (configuration not stated),3.35 µM (active)
9,C#Cc1ccc(C(=O)Nc2ccc(N3CCC(C)CC3)c(C(N)=O)c2)cc1,6.68 µM (active)
10,Cc1ccc(C2Cn3nnc(-c4noc(CNC(=O)c5ccccc5)n4)c3CO2)cc1 (configuration not stated),inactive
11,O=C1NC(=NC2CCCCC2)C2(CCN(Cc3ccccc3)C2)N1c1cc(F)cc(F)c1 (configuration not stated),4.22 µM (active)
12,CCc1c(C)[nH]c2ccccc2c1=O,10.6 µM (active)
13,CCc1ccc(NC(=O)N2CC(C(=O)N(C)C)C3(CCOCC3)C2)cc1 (configuration not stated),inactive
14,CCN(CC)C(=O)C(C)[C@@H]1CC[C@@]2(C)CC[C@H](NC(=O)c3cnccn3)[C@@H](C)[C@@H]2[C@H]1O (some centres not stated),inactive
15,CCc1nc2c(c(-c3ccc(O)cc3)n1)CCN(Cc1ccccc1C(F)(F)F)CC2,2.99 µM (active)
16,O=C(NCc1ccc(Cl)cc1)C1CCN(S(=O)(=O)c2cccc3nonc23)CC1,inactive
17,CCCCCCCc1c(C)nc(N2CCOCC2)[nH]c1=O,5.31 µM (active)
18,O=c1c2cc3c(cc2nc2sc(Nc4ccc(F)cc4F)nn12)OCO3,inactive
19,COc1ccc(Cl)cc1NC(=O)c1cc(C)nc2c1c(C)nn2-c1ccccc1,inactive
20,Cn1cccc1CN1CCn2c(nnc2-c2ccccc2)C1,inactive
21,Cc1ccc(N(C)C2=NC(=O)CS2)cc1Cl,9.44 µM (active)
22,Cc1cc(O)c(-c2ccnc3cc(-c4ccccc4)nn23)cc1Cl,1.88 µM (active)
23,Cc1noc(C)c1-c1cc2cc(CN(C)C)oc2c(NCCOc2ccccc2)n1,15.3 µM (active)
